Reference: PubChem BioAssay (Tox21)
Inconclusive results are not listed. A call without a number means that no potency is given here. Active and inactive are the calls of the source. Calls follow the shape of the dose curve; as a rule, active = well fitted inhibition curve with a large enough effect in the repeat runs; inconclusive = weak or mixed curves; inactive = flat fitted curve, though single readings scatter.

Assay: qHTS assay to identify small molecule HDAC inhibitors (AID 1259364); also: nearly all actives have a fitted effect of over 45% in size
Details: HCT-116 HDAC-Glo I/II luminescence, 2 h; series mostly up to 92.4 µM
Text: U.S. Tox21 Program National Center for Advancing Translational Sciences [NCATS] NIH Chemical Genomics Center [NCGC] U.S. Environmental Protection Agency [EPA] National Institutes of Environmental Health Sciences [NIEHS] National Toxicology Program [NTP] U.S. Food and Drug Administration [FDA] Tox21 Assay Overview: Histone deacetylases (HDACs) are a group of epigenetic enzymes that regulate gene expression by histone deacetylation. HDACs are capable of introducing epigenetic modifications and such aberrations contribute to the onset and progression of several human diseases, thus making HDACs a popular therapeutic target. For identifying endogenous class I/II HDAC inhibitors a homogenous, luminogenic HDAC I/II cell based assay was used to measure the relative activity of class I and II HDACs from cells. Wild type HCT-116 cells were used to screen Tox21 libraries for identifying class I/II HDAC inhibitors.
Tox21 Assay Protocol Summary: HCT-116 cells were dispensed at 1,500 per well in 5uL of culture medium into white solid bottom 1536-well plates (Greiner Bio-One, Monroe, NC) using a Multidrop Combi (Thermo Scientific, Waltham, MA) dispenser. The assay plates were incubated at 37 C and 5% CO2 for an overnight, and then 23nL of compounds dissolved in DMSO and positive control were transferred using a Pintool station (Wako, San Diego, CA). The assay plates were incubated at 37C and 5% CO2 for 2hr. After compound treatment, 4uL of HDAC-Glo reagent (Promega Corporation, Madison, WI) was added to each well of the assay plates using Flying Reagent Dispenser (FRD, Aurora Discovery, San Diego, CA) and incubated the assay plates at room temperature for 30min. The luminescence signal was quantified using a ViewLux plate reader (Perkin Elmer, Shelton, CT).
Potency is read from the fitted curve at half-maximal effect.

Structure (SMILES) | Potency
CC(C)(C)C(O)C(Oc1ccc(-c2ccccc2)cc1)n1cncn1 (stereo not given) | inactive
Cn1[nH]nnc1=S | inactive
COc1cc(N)c(Cl)cc1C(=O)NC1CN2CCC1CC2 (stereo not given) | inactive
C[C@@H]1O[C@@H](O[C@@H]2C=C3CC[C@@H]4[C@H](CC[C@]5(C)[C@@H](c6ccc(=O)oc6)CC[C@]45O)[C@@]3(C)CC2)[C@H](O)[C@H](O)[C@H]1O | inactive
CCc1nn(C)c(C(=O)NCc2ccc(C(C)(C)C)cc2)c1Cl | inactive
Cc1cc(C(F)(C(F)(F)F)C(F)(F)F)ccc1NC(=O)c1cccc(I)c1C(=O)NC(C)(C)CS(C)(=O)=O | inactive
O=[N+]([O-])c1cc(C(F)(F)F)c(Cl)c([N+](=O)[O-])c1Cl | inactive
COC(=O)N(C(=O)N1CO[C@@]2(C(=O)OC)Cc3cc(Cl)ccc3C2=N1)c1ccc(OC(F)(F)F)cc1 | inactive
CCOP(=S)(OCC)SCS(=O)(=O)CC | inactive
Cl/C=C\CCl | inactive
C[C@@H]1O[C@@H](O[C@H]2C[C@@H](O)[C@]3(CO)[C@H]4[C@H](O)C[C@]5(C)[C@@H](C6=CC(=O)OC6)CC[C@]5(O)[C@@H]4CC[C@]3(O)C2)[C@H](O)[C@H](O)[C@H]1O | inactive
O=C/C(Cl)=C(/Cl)C(=O)O | inactive
CCN(CC)c1c([N+](=O)[O-])cc(C(F)(F)F)c(N)c1[N+](=O)[O-] | inactive
COS(=O)(=O)c1ccc(C)cc1 | inactive
FC(F)(F)c1cccc(C2=CCN(CCc3ccc4ccccc4c3)CC2)c1 | inactive
C=CCOC(N)=O | inactive
CC(Cc1ccc(C(C)(C)C)cc1)CN1C[C@@H](C)O[C@@H](C)C1 (stereo not given in full) | inactive
N#C/C=C/C#N | inactive
CCCCOP(=O)(CCCC)OCCCC | inactive
Cc1c(Cl)c(=O)oc2cc(OP(=O)(OCCCl)OCCCl)ccc12 | inactive

Structure (SMILES) | Potency
CCCCCCCCCCCCCCC(Br)C(=O)O (stereo not given) | inactive
CN(C)C(=S)S | inactive
CC(C)(c1ccc(O)c(-c2ccccc2)c1)c1ccc(O)c(-c2ccccc2)c1 | inactive
Cc1ccc(C(=O)Cl)cc1 | inactive
CC(C)CC(C)N (stereo not given) | inactive
Oc1cccc(-c2ccccc2)c1 | inactive
CC1(c2ccc(Oc3ccccc3)cc2)OC(=O)N(Nc2ccccc2)C1=O (stereo not given) | inactive
O=CC(Br)(Br)Br | inactive
Clc1ccc(-c2ccccc2)cc1 | inactive
CC(=O)[O-].CC(=O)[O-].[Hg+2] | 19.3 µM (active)
CCCCOCN(C(=O)CCl)c1c(CC)cccc1CC | inactive
C[C@]12CC[C@H]3[C@@H](CCC4=CC(=O)CC[C@@]43C)[C@@H]1CC[C@@H]2O | inactive
Oc1ccc(I)cc1 | inactive
[Hg+2].[I-].[I-] | 24.3 µM (active)
CCCCCCCCCC[N+](C)(C)CCCCCCCCCC | inactive
CC(Cl)CN(C)C (stereo not given) | inactive
N#CCCC(Br)(C#N)CBr (stereo not given) | inactive
CCCCCCCCCCCCCCCC[n+]1ccccc1 | inactive
CC(C)CBr | inactive
CCc1cc(C)cc(CC)c1-c1c(OC(=O)C(C)(C)C)n2n(c1=O)CCOCC2 | inactive
